Laboratory results from PubChem BioAssay AID463173 (ICCB-Longwood Screening Facility, Harvard Medical School, 2010).
The campaign covered roughly 52,000 compounds. About 4,300 (8.3%) were called active. No stated cut-off is given here; in the data, active means survival mostly below about 52% (no sharp cut-off); inactive means mostly above about 56%. This excerpt belongs to a sample that is enriched for actives.

Each compound was assayed on DeltatarO mutant (assay: S. aureus survival, RN4220 and DeltatarO strains – OD600, teichoic acid synthesis inhibitors, primary screen (AID 463173)). Settings: S. aureus RN4220 wild type/DeltatarO growth, OD600, 18 h, hits give low values, screened at 18.75 µg/mL (by protocol).
`CCCN(CCC)C(=O)Cn1c(=O)n(-c2cccc(C)c2)c(=O)c2c1c1cc(OC)ccc1n2C` was tested, and the survival was 64% (inactive).
`CCc1ccc(-n2nc3cc(C)c(NC(=O)c4ccccc4C)cc3n2)cc1` was tested, and the survival was 89% (inactive).
`Cc1ccc(Cl)cc1NC(=O)C(=O)NCCc1sc(-c2ccc(F)cc2)nc1C` was tested, and the survival was 90% (inactive).
With `Cc1ccc(C(=O)c2oc3ccccc3c2NC(=O)COc2ccc(Cl)c(C)c2)cc1` the survival was 90% (inactive).
For `Cc1cc(NC(=O)CSc2ccccc2)no1`, the survival was 88% (inactive).
With `CC(=O)Nc1nonc1-c1nnc(SCc2ccccc2F)n1C` the survival was 46% (inactive).
`COc1ccc(C(=O)Nc2ccc3oc(-c4ccc(OC)cc4)nc3c2)cc1` was tested, and the survival was 60% (inactive).
For `Cc1csc2nc(-c3cccc(NS(C)(=O)=O)c3)cn12`, the survival was 88% (inactive).
For `Cc1ccc(CNC(=O)CN(c2cccc(C)c2C)S(=O)(=O)c2ccccc2)cc1`, the survival was 73% (inactive).
With `Cc1ccccc1OCC(=O)Nc1ccc(S(=O)(=O)Nc2ncccn2)cc1` the survival was 133% (inactive).
`CCCC(=O)N1CCCC(c2nc(-c3ccc(C(C)C)cc3)no2)C1` (centres undefined) was tested, and the survival was 103% (inactive).
In the case of `Cc1ccc(N2CC(C(=O)NCc3nnnn3-c3ccc(C)c(C)c3)CC2=O)cc1` (centres undefined), the survival is reported as 69% (inactive).
For `COc1cccc(-c2cc(C(F)(F)F)nc(NCCc3ccccc3)n2)c1`, the survival was -8% (active).
`CC(C)NC(=O)CSc1nc2ccccc2nc1N1CCCCC1` was tested, and the survival was -26% (active).
In the case of `CCOC(=O)c1c(NC(=O)c2cc(CC(C)C)on2)sc(C(C)=O)c1C`, the survival is reported as 54% (active).
For `O=C(CCn1cnnn1)Nc1cc(C(F)(F)F)cc(C(F)(F)F)c1`, the survival was 69% (active).
For `COc1ccc(/C=C(\C#N)c2nc(-c3cc4ccccc4oc3=O)cs2)cc1OC`, the survival was 65% (inactive).
With `CCOC(=O)C(Cc1ccccc1)NC(=O)Cn1nnc(-c2ccc(C)cc2)n1` (centres undefined) the survival was 59% (inactive).
For `COc1ccc(S(=O)(=O)N2CCN(C(=O)c3cc(-c4ccc(Br)cc4)n[nH]3)CC2)cc1OC`, the survival was 73% (inactive).
`COc1ccc(CCNC(=O)CCc2c(C)nc3c(c(C)nn3-c3ccccc3)c2C)c(OC)c1` was tested, and the survival was 53% (active).
With `Cc1cc(NS(=O)(=O)c2ccc(NC(=O)COc3c(C)cc(Br)cc3C)cc2)no1` the survival was 110% (inactive).
For `CC(=O)c1ccc(NC(=O)C2CCN(S(=O)(=O)c3ccc4[nH]c5c(c4c3)CCCCC5)CC2)cc1`, the survival was 94% (inactive).
`CCc1ccc2oc(-c3ccc(NC(=O)c4cc(OC)c(OC)c(OC)c4)cc3)nc2c1` was tested, and the survival was 57% (inactive).
`COC(=O)CN1C(=O)C(C)(C)c2cc(S(=O)(=O)Nc3ccc(Br)cc3F)ccc21` was tested, and the survival was 90% (inactive).
In the case of `CCOC(=O)c1cnc2c(CC)cccc2c1NCCO`, the survival is reported as 95% (inactive).
In the case of `O=C(NC1CC(=O)N(c2cccc(F)c2)C1)c1ccc(S(=O)(=O)N2CCOCC2)cc1` (centres undefined), the survival is reported as 76% (inactive).
`Cc1ccc(-c2nc(CNC(=O)Nc3ccccc3)c(C)o2)cc1` was tested, and the survival was 71% (inactive).
For `Cc1cccc(NC(=O)c2c(C)oc3ncn(CC(C)C)c(=O)c23)n1`, the survival was 72% (inactive).
In the case of `CCCCNc1nc2c(c(=O)n(Cc3ccc(Cl)cc3)c(=O)n2C)n1C`, the survival is reported as 56% (inactive).
For `CCCOC(=O)c1c(NC(=O)c2nc3ncccn3n2)sc(C(=O)OCC)c1C`, the survival was 68% (inactive).
In the case of `CCN(C(=O)CSc1nc2ccccc2nc1Cc1ccc(F)cc1)c1cccc(C)c1`, the survival is reported as 86% (inactive).
In the case of `COc1ccccc1NC(=O)CSc1oc(-c2ccccc2)nc1S(=O)(=O)c1ccccc1`, the survival is reported as 145% (inactive).
`CCNc1nc2ccccc2s1` was tested, and the survival was 72% (inactive).
For `Nc1ccc(CN2C(=O)c3ccccc3C2=O)cc1`, the survival was 91% (inactive).
In the case of `CC(C)c1ccc(OCC(=O)Nc2c(Cl)ccc3nsnc23)cc1`, the survival is reported as 41% (active).
`CCCOc1ccc(C2c3c(-c4ccccc4O)n[nH]c3C(=O)N2CCc2ccccc2)cc1OCC` (centres undefined) was tested, and the survival was 53% (inactive).
In the case of `COc1ccc(C2c3c(-c4ccc(F)cc4)n[nH]c3C(=O)N2c2ccccc2)cc1OC` (centres undefined), the survival is reported as 124% (inactive).
For `COc1cccc(NC(=O)CSc2nc3ccc(NC(=O)c4cccs4)cc3s2)c1`, the survival was 65% (inactive).
For `CCC1(c2csc(Nc3ccccc3C)n2)CCC(=O)O1` (centres undefined), the survival was 89% (inactive).
For `O=C(NC1CCCCC1)c1ccc(CSc2nc3cccnc3n2Cc2ccccc2F)cc1`, the survival was 93% (inactive).
For `CCOc1ccc(CN2CCN(Cc3ccc4c(c3)c3ccccc3n4CC)CC2)cc1`, the survival was 0% (active).
In the case of `Clc1ccc(CCNc2ncnc3c2c(-c2ccccc2)cn3-c2ccccc2)cc1`, the survival is reported as 94% (inactive).
For `Cc1ccc(Nc2cc(C)c(C#N)c3nc4ccccc4n23)cc1Cl`, the survival was 83% (inactive).
In the case of `O=C(COc1cccc(Cl)c1)N1CCC(c2nc3ccccc3s2)CC1`, the survival is reported as 44% (active).
With `COc1ccc(NC(c2nnc(-c3ccccc3)o2)c2ccccc2F)cc1Cl` (centres undefined) the survival was 59% (inactive).
For `CCOC(=O)c1c(NC(=O)c2cc(=O)c3c(C)cc(C)cc3o2)sc2c1CCC2`, the survival was 61% (inactive).
With `O=C(O)Cn1nnnc1SCC(=O)Nc1ccc(F)cc1F` the survival was 75% (inactive).
With `COc1ccc(C2CC(=O)c3c([nH]c(C(=O)OC4CCCCCC4)c3C)C2)cc1OC` (centres undefined) the survival was 81% (inactive).
With `CCc1ccc(NC(=O)C(=O)NCC(c2cccnc2)N2CCN(Cc3ccccc3)CC2)cc1` (centres undefined) the survival was 75% (inactive).
In the case of `O=C(Nc1ccc(C(F)(F)F)cc1)C1(c2cccs2)CCOCC1`, the survival is reported as 87% (inactive).
With `CCC(=O)OC1=C(C(C)=O)N(Cc2ccccc2)S(=O)(=O)c2ccccc21` the survival was 62% (inactive).
`Cc1ccc(C)c(N2CCN(c3nc4ccc(Cl)cc4n4cnnc34)CC2)c1` was tested, and the survival was 89% (inactive).
In the case of `O=C1CN(C(=O)COc2ccccc2)C(c2ccc(F)cc2)c2cc(Br)ccc2N1` (centres undefined), the survival is reported as 33% (active).
`CCOC(=O)c1cccc(NC(=O)Cn2nc3c(cc2=O)CCCC3)c1` was tested, and the survival was 37% (active).
For `Cc1ccc(C)c(NC(=O)Cn2cc(S(=O)(=O)c3ccc(F)cc3)c(=O)c3cc(F)ccc32)c1`, the survival was 87% (inactive).
For `CCc1ccccc1NC(=O)CSc1nnc(-c2ccccc2)c(-c2ccccc2)n1`, the survival was 88% (inactive).
`Cc1ccc(S(=O)(=O)CCC(=O)N2CCN(c3nc4c(C)c(C)ccc4s3)CC2)cc1` was tested, and the survival was 92% (inactive).
With `CCOC(=O)c1c(C)[nH]c(C)c1S(=O)(=O)N1CCCC(C(=O)N2CCN(c3ccccc3F)CC2)C1` (centres undefined) the survival was 84% (inactive).
With `Cc1ccc(C(C)(C)C)c(OCC(=O)NCCc2nc3ccccc3[nH]2)c1` the survival was 70% (inactive).
With `Cc1ccc(SCC(=O)Nc2ccc3oc(-c4ccccc4F)nc3c2)cc1` the survival was 57% (active).
In the case of `Nc1ccc(Oc2ccc(C(=O)O)c(C(=O)O)c2)cc1`, the survival is reported as 98% (inactive).
In the case of `O=c1n(Cc2ccc(Cl)cc2)c2ccccc2c2nc(-c3ccccc3)nn12`, the survival is reported as 95% (inactive).
`COc1cc(OC)cc(C(=O)NCC(c2cccs2)S(=O)(=O)c2ccc(F)c(C)c2)c1` (centres undefined) was tested, and the survival was 100% (inactive).
With `O=c1oc2ccccc2n1CCCOc1ccccc1Cl` the survival was 3% (active).
For `Cc1ccccc1OCCCCn1c(CCNC(=O)C(C)(C)C)nc2ccccc21`, the survival was 36% (active).
With `COc1ccc(-c2nc3ccccc3n2Cc2ccc(C(C)C)cc2)cc1` the survival was 4% (active).
For `Cc1nc(N2CCCC2)c2c(C(=O)Nc3ccc(Br)cc3F)c(C)oc2n1`, the survival was 25% (active).
`COc1ccc(Cl)cc1NC(=O)C(OC)c1ccccc1` (centres undefined) was tested, and the survival was 83% (inactive).
In the case of `CCc1ccc(C(=O)c2cn(CC(=O)Nc3ccc4c(c3)OCCO4)c3ccc(F)cc3c2=O)cc1`, the survival is reported as 78% (inactive).
